# Assay outcomes as filed in PubChem BioAssay.
# This is a sample that favours compounds with a hit; in the whole collection about 6.3% have one here.
# VP16 counter: counter-screen for ROR gamma inhibitors: Gal4-VP16 reporter | Drosophila S2 Gal4-VP16 UAS-luciferase, luminescence, 20 h | Potency, µM (highest dose often 53.6 µM), without a hit: at the highest dose activity, negative = inhibition, actives largely listed as inhibitors | AID 2546 | 310,000 compounds, 3.5% hits;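 also: Gal4-VP16 expression switched on by copper sulfate through the metallothionein promoter; % is scaled to controls: 0 for no effect and ±100 for the full control effect; nearly all actives have a fitted effect of over 50% in size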
# HepG2 tox: HepG2 cytotoxicity, counter-screen for TGF-b inhibitors; HepG2 CAGA-GFP viability, ATP luminescence, 18 h; Potency, µM (top dose mostly 46.1 µM), without a hit: at the highest dose activity change, negative = cytotoxicity, hits mostly cytotoxic; 410,000 compounds, 0.76% hits; AID 588856
#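 HepG2 CAGA-GFP cells (1000/well, DMEM with 1% FBS) received compound, then TGF-beta at 500 pg/mL final, and were incubated 18 hours at 37 degrees C. Viability was read by CellTiter-Glo luminescence. Media-only wells were set as complete cell-killing and DMSO as no toxicity.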
# TGFb SMAD3 inh: inhibitors of TGF-b signaling | HepG2 CAGA-GFP TGF-b/SMAD3 reporter, GFP fluorescence, 18 h; TGF-beta stimulated, 500 pg/mL final | 410,000 compounds, 1.2% hits | Potency, µM (highest dose often 46.1 µM), for inactives: at the top dose activity, negative = inhibition, actives largely listed as inhibitors; also: % is scaled to controls: 0 for no effect and ±100 for the full control effect; nearly all actives have a fitted effect of over 65% in size
#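 Inhibition was scored as loss of TGF-beta-induced (500 pg/mL final, 18 hours, 37 degrees C) GFP in HEPG2 cells carrying a CAGA-GFP reporter, in DMEM with 1% FBS. Well GFP was summed per cell; Activity was normalised to unstimulated and stimulated DMSO wells, then concentration-response fitting.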
# RORg inh: blocks mouse ROR gamma transcriptional activity. Drosophila S2 Gal4-RORgamma UAS-luciferase reporter, 20 h. Potency, µM (doses to about 53.6 µM), for inactives: at the top dose activity change, negative = inhibition, actives largely listed as inhibitors. 310,000 compounds, 5.4% hits. AID 2551; also: % is scaled to controls: 0 for no effect and ±100 for the full control effect; nearly all actives have a fitted effect of over 60% in size
# Target sequence (P51450 whole entry, looked up, the tested form may be a part): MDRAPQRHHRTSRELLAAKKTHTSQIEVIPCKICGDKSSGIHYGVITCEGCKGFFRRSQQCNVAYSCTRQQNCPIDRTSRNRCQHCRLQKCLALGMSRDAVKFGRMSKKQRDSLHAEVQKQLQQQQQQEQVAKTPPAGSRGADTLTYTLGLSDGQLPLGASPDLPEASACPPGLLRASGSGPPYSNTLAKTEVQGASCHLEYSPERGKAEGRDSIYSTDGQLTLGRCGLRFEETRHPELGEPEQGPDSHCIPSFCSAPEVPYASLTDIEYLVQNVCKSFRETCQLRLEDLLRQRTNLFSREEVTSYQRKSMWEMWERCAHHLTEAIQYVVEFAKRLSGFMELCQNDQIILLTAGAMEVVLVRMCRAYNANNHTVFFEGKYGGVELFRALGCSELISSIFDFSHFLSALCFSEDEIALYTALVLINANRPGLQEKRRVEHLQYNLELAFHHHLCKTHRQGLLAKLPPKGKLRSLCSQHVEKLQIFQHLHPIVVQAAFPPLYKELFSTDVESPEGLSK
#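 Luminescence from a UAS-regulated Photinus luciferase reporter in stably transfected Drosophila Schneider cells is measured; decreased signal marks ROR gamma inhibition. Fusion expression is induced by 700 uM copper sulfate for 20 hr.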
# ATXN2 expr inh: reduces ATXN2 reporter expression in HEK-293 cells; HEK-293 ATXN2-luciferase reporter, luminescence, 24 h; Potency, µM (series often up to 57 µM), for inactives: at the top dose activity change, negative = inhibition, hits mostly inhibitors; 360,000 compounds, 0.72% hits; AID 1745845; also: % is scaled to controls: 0 for no effect and ±100 for the full control effect; nearly all actives have a fitted effect of over 55% in size
#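 ATXN2-luciferase reporter cells (luciferase flanked by upstream and downstream ATXN2 gene portions) were treated 24 h at 37 °C with compounds at up to 57 uM. SteadyGlo luminescence gave expression; GF-AFC fluorescence gave viability.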
# S2 tox: cell viability loss in ATXN counter-screen. Potency, µM (doses to about 56.7 µM), hits mostly cytotoxic. 400,000 compounds, 0.49% hits. S2 cells (HEK-293 line with an ATXN2-luciferase reporter) viability, CellTiter-Fluor protease fluorescence, 24 h; also: nearly all actives have a fitted effect of over 40% in size
# * = called active by the depositor; i = inactive; ? = inconclusive; nt = no result shown; ! = not confirmed by another sample. Calls follow the shape of the dose curve; as a rule, active = well fitted curve in the direction sought with a large enough effect; inconclusive = small, poorly fitted or top-dose-only effect, or another doubt; inactive = no such curve, though single readings can be large; an effect the other way counts as inactive or inconclusive. Potency is read from the fitted curve at half-maximal effect.
SMILES,VP16 counter,HepG2 tox,TGFb SMAD3 inh,RORg inh,ATXN2 expr inh,S2 tox
COc1ccc(CNc2nccs2)cc1OC,-10%,-1%,15%,-13%,18%,i
CCc1ccc(-n2c(=O)c3sc4ccccc4c3n(CC(=O)NC3CCCCC3)c2=O)cc1,nt,4%,-4%,nt,15%,?
CCOC(=O)N1CCN(C(=S)NC(=O)c2ccc(Br)cc2)CC1,1.3µM*,3%,-11%,0.56µM*,-23%,i
NC(=O)NC1N=C([O][Al])NC1=O (stereo not drawn),nt,nt,nt,nt,-12%,i
COC(=O)N1C2CCCCC2=NN(c2ccccc2)N1C(=O)OC (stereo not drawn),nt,-14%,6%,nt,-12%,i
CN(C)C(CNC(=S)Nc1cccc(Cl)c1)c1ccccc1 (stereo not drawn),13µM*,-25%,1%,4µM*,-22%,i
CCOc1ccc(S(=O)(=O)NCc2ccc3c(c2)OCO3)cc1,16%,-27%,-14%,?,-7%,i
Cc1ccc(-c2nnn(C/C(N)=N/O)n2)cc1,2.8µM*,9%,5%,2.8µM*,nt,i
COc1cccc(/C=N/Nc2ccccc2C(=O)O)c1O,-25%,-32%,-4%,?,9%,i
CC(C)c1c(C(=O)N(C)Cc2cccc3ncccc23)cnn1-c1nccc(-c2ccco2)n1,nt,nt,nt,nt,nt,i
CCCCOC(=O)c1cc2c(cn1)[nH]c1ccccc12,32µM*,nt,nt,16µM*,nt,nt
C/C=C/C=C/C(=O)Nc1nccs1,5.6µM*,-1%,-10%,10µM*,33%,i
COc1cc(NC(=S)NC(=O)c2ccccc2F)ccc1NC(=O)c1cccs1,-18%,-4%,-8%,?,9%,i
CC(N)=Nc1ccc([N+](=O)[O-])cc1,-3%,3%,4%,-3%,-6%,i
COc1ccc(OC)c(/C=C/c2ccc3ccccc3[n+]2C)c1,nt,-17%,-20%,nt,nt,nt
Cc1noc2ncnc(Sc3ccc(Cl)cc3)c12,6.3µM*,14µM*,?,7.1µM*,-20%,?
Clc1nnc2c3ccccc3ccn12,nt,8%,-2%,nt,-6%,?
CC(C)(C)C1CCC(CN2C(Nc3ccccc3)=NC[C@@H]2Cc2ccccc2)CC1 (stereo partly drawn),nt,13µM*,?,nt,?,nt
O=c1c2cc(C(F)(F)F)ccc2sn1-c1ccccc1,nt,-38%,-29%,nt,4%,?
S=c1[nH]nc(-c2ccccc2)n1/N=C/c1cccc(Cl)c1,4.5µM*,-24%,-28%,5.6µM*,-3%,nt
COCc1nc2ccccc2n1CCc1ccccc1,?,-6%,-7%,11µM*,nt,i
Cc1occc1C(=O)N/N=C/c1ccc(-c2ccccc2)cc1,?,11µM*,-15%,13µM*,1%,i
Nc1c(-c2ccc(Cl)cc2)cnc2c(-c3ccccc3)cnn12,-7%,1%,-5%,22µM*,53%,i
Cc1nc2ccccc2nc1N1CCCCC1,16%,-13%,-2%,19%,1%,i
Nc1nc(N)c2nc(-c3ccccc3)c(N)nc2n1,?,-47%,60%,?,-1%,nt
SMILES,VP16 counter,HepG2 tox,TGFb SMAD3 inh,RORg inh,ATXN2 expr inh,S2 tox
CSc1ncc2c(n1)-c1ccccc1N(Cc1ccc(F)cc1)S2(=O)=O,nt,-4%,-2%,nt,4%,i
CC(=O)c1cc2ccccc2s1,nt,nt,nt,nt,3%,i
COc1ccc(C(=O)NC(=S)N2CCN(c3ccc([N+](=O)[O-])cc3)CC2)cc1,0.89µM*,-7%,-27%,0.63µM*,-12%,?
CC(C)COc1ccc(C(=O)N/N=C/c2ccoc2)cc1,14µM*,0%,5%,18µM*,21%,i
CCCNC(=O)c1ccc2c(=O)c(O)c(-c3ccc(F)cc3)[nH]c2c1,-12%,-35%,?,-34%,?,i
Cn1c(=O)c2c(nc(NCCc3ccccc3)n2Cc2ccc(F)cc2)n(C)c1=O,22µM*,-35%,?,?,?,?
O=[N+]([O-])c1cc(C(F)(F)F)cc([N+](=O)[O-])c1NCCNC(=S)Nc1ccc(Cl)c(Cl)c1,?,11µM*,11µM*,?,?,nt
CCc1ccc(NC(=O)c2cc(S(=O)(=O)N3CCCCCC3)ccc2F)cc1,nt,-4%,-17%,nt,-12%,?
O=C(O)c1cc(/C=C/C(=O)c2cc(F)ccc2O)c2c(c1)COCO2,10µM*,0%,?,13µM*,nt,i
Cc1ccc(NC(=S)Nc2cccc3cnccc23)c(C)c1,-26%,-1%,?,16µM*,-1%,i
CC(C(=O)c1ccccc1)[n+]1ccc(Cl)c2ccc(Cl)cc21 (stereo not drawn),nt,-8%,-6%,nt,nt,nt
CCOc1ccc(-n2cc(C(=O)N3CCC(C)CC3)c3cc(OC)c(OC)cc3c2=O)cc1,-10%,-36%,13µM*,?,1%,i
Nc1cc(=O)[nH]c(SCc2nc3ccccc3n2Cc2ccccc2)n1,-3%,-18%,16%,-5%,12%,i
Cc1cc(C)cc(-n2c(C)cc(/C=N/NC(=O)c3cccc([N+](=O)[O-])c3C)c2C)c1,4.5µM*,4%,-7%,2.8µM*,-16%,i
Nc1nc(N)c2nc(-c3cccc(O)c3)c(-c3cccc(O)c3)nc2n1,nt,nt,nt,nt,24µM*,nt
CC1CN(C(=S)Nc2cccc(Cl)c2Cl)CC(C)O1 (stereo not drawn),?,-2%,-10%,18µM*,-6%,i
